Experimental data from the supplement of paper PMC4840960.
Where a name gives a salt, the structure may show the parent alone. ± gives the standard deviation of the averaged measurements.

tested on: E18 rat cortical neuron-glia co-culture; assay: fiber score / MBP score (myelination specific beyond OL differentiation) (ratio); higher = more myelination-specific MBP alignment; conditions: 5 µM; treatment time: 8 days (DIV5-DIV13)
Outline: (§1)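 Primary E18 rat cortical co-cultures (papain-dissociated, 20,000 cells/well on poly-d-lysine/laminin 96-well plates) received library compounds at 1 or 5 µM in myelination medium from DIV5 to DIV13. Cells were fixed in 4 % paraformaldehyde and immunostained for MBP and Olig2 with DAPI, and four 10X fields per well in duplicate wells were analysed. The read-out is fiber score (continuous MBP fiber length per Olig2+ nucleus) divided by MBP score (thresholded MBP area × intensity per Olig2+ nucleus).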

Fiber score / MBP score, 0.471 ± 0.094:
CN(C)CCC(c1ccc(Cl)cc1)c1ccccn1 (centres undefined) [Chlorpheniramine]

Fiber score / MBP score, 0.587:
CN1CCN(C2=Nc3cc(F)ccc3Cc3ccccc32)CC1 [Fluperlapine]

Fiber score / MBP score, 0.796:
CCCC(=O)Nc1ccc(OCC(O)CNC(C)C)c(C(C)=O)c1 (centres undefined) [Acebutolol]

Fiber score / MBP score, 1.17:
O=C(NCCO[N+](=O)[O-])c1cccnc1 [Nicorandil]

Fiber score / MBP score, 0.943:
CC(=O)SCC(Cc1ccccc1)C(=O)NCC(=O)OCc1ccccc1 (centres undefined) [Racecadotril]

Fiber score / MBP score, 0.826:
O=c1c(O[C@@H]2O[C@H](CO)[C@@H](O)[C@H](O)[C@H]2O)c(-c2ccc(O)c(O)c2)oc2cc(O)cc(O)c12 [Isoquercitrin]

Fiber score / MBP score, 0.778:
CC(=O)Nc1ccc(CC(=O)O)cc1 [Actarit]

Fiber score / MBP score, 1.19:
CC1(C)S[C@@H]2[C@H](NC(=O)Cc3ccccc3)C(=O)N2[C@H]1C(=O)O [Penicillin G]

Fiber score / MBP score, 0.761:
CC1(C)S[C@@H]2[C@H](NC(=O)[C@H](N)c3ccc(O)cc3)C(=O)N2[C@H]1C(=O)O [Amoxicillin]

Fiber score / MBP score, 1.22:
CN(C)CCC=C1c2ccccc2CCc2ccccc21 [Amitriptyline]

Fiber score / MBP score, 0.883:
NC12CC3CC(CC(C3)C1)C2 [Amantadine]

Fiber score / MBP score, 0.504:
Cc1[nH]c(=O)c(C#N)cc1-c1ccncc1 [Milrinone]

Fiber score / MBP score, 0.91:
CCN(CC)CCNC(=O)c1cc(Cl)c(N)cc1OC [Metoclopramide]

Fiber score / MBP score, 0.858:
CCOC(=O)C1=C(C)NC(C)=C(C(=O)OC)C1c1cccc(Cl)c1Cl (centres undefined) [Felodipine]

Fiber score / MBP score, 0.877:
Nc1nc(N)nc(-c2cc(Cl)ccc2Cl)n1 [Irsogladine]

tested on: E18 rat cortical neuron-glia co-culture; assay: myelination (MBP fiber length per Olig2+ nucleus), % of 1 µM DAPT response (DMSO = 0) (% of DAPT); higher = more myelination, active = 50 or more; conditions: 1 µM; treatment time: 8 days (DIV5-DIV13)
Outline: as §1, with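 “Myelination was continuous straight” for “The read-out is fiber score (continuous”, “nucleus, normalised to 0.1 % DMSO (0) and a 1 µM positive control (100).” for “nucleus) divided by MBP score (thresholded MBP area × intensity per Olig2+ nucleus).”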

myelination, 62.1:
CN1CCN(c2c(F)cc3c(=O)c(C(=O)O)cn4c3c2SCC4)CC1 [Rufloxacin]

myelination, inactive:
NC(=O)c1cccnc1 [Niacinamide] -7.93, CCOC(=O)C1=C(C)NC(C)=C(C(=O)OC)C1c1cccc([N+](=O)[O-])c1 (centres undefined) [Nitrendipine] -7.81, CC(C)NCC(O)COc1ccc(CCOCC2CC2)cc1 (centres undefined) [Betaxolol] -12.6, CNNCc1ccc(C(=O)NC(C)C)cc1 [Procarbazine] -6.44, NC(=O)N1c2ccccc2CC(=O)c2ccccc21 [Oxcarbazepine] 3.46, CC1CNc2c(cccc2S(=O)(=O)N[C@@H](CCCNC(=N)N)C(=O)N2CC[C@@H](C)C[C@@H]2C(=O)O)C1 (some centres undefined) [Argatroban] -43.9, C=C1/C(=C\C=C2/CCC[C@]3(C)[C@@H]([C@H](C)/C=C/[C@@H](O)C4CC4)CC[C@@H]23)C[C@@H](O)C[C@@H]1O [Calcipotriene] -43.8, CC(C)(C#N)c1cc(Cn2cncn2)cc(C(C)(C)C#N)c1 [Anastrozole] -5.96, CC(C)[C@H]1CC[C@H](C(=O)N[C@H](Cc2ccccc2)C(=O)O)CC1 [Nateglinide] -12.6, C[C@]12CC[C@@H]3c4ccc(OS(=O)(=O)O)cc4CC[C@H]3[C@@H]1CCC2=O [Estrone sulfate] 3.23, CC(C)(C)NC[C@H](O)COc1nsnc1N1CCOCC1 [Timolol] -4.47, COc1cc(C[C@@H](CO)[C@H](CO)Cc2ccc(O)c(OC)c2)ccc1O [Secoisolariciresinol] -4.03, CN1CCN(CC/C=C2/c3ccccc3Sc3ccc(S(=O)(=O)N(C)C)cc32)CC1 [Thiothixene] -6.05, Cc1ccnc2c1NC(=O)c1cccnc1N2C1CC1 [Nevirapine] -18.6, O=C(O)COCCN1CCN(C(c2ccccc2)c2ccc(Cl)cc2)CC1 (centres undefined) [Cetirizine] -5.85, Cc1cccc(Nc2ccncc2S(=O)(=O)NC(=O)NC(C)C)c1 [Torsemide] -11.6, Cc1ncc([N+](=O)[O-])n1CCO [Metronidazole] -7.63, CC(=O)[C@H]1CC[C@H]2[C@@H]3CCC4=CC(=O)CC[C@]4(C)[C@H]3CC[C@]12C [Progesterone] -31.5, CO[C@@]1(NC(=O)Cc2cccs2)C(=O)N2C(C(=O)O)=C(COC(N)=O)CS[C@@H]21 [Cefoxitin] -5.64, CC(=O)N1CCN(c2ccc(OCC3COC(Cn4ccnc4)(c4ccc(Cl)cc4Cl)O3)cc2)CC1 (centres undefined) [Ketoconazole] -0.358, C#C[C@]1(OC(C)=O)CC[C@H]2[C@@H]3CCC4=CC(=O)CC[C@@H]4[C@H]3CC[C@@]21C [Norethisterone acetate] -8.44, NS(=O)(=O)c1cc2c(cc1Cl)N=CNS2(=O)=O [Chlorothiazide] 3.67, C[C@]12CCC(=O)C=C1CC[C@@H]1[C@@H]2C(=O)C[C@@]2(C)[C@H]1CC[C@]2(O)C(=O)CO [Cortisone] -12.4, CC1(C)S[C@@H]2[C@H](NC(=O)Cc3ccccc3)C(=O)N2[C@H]1C(=O)O [Penicillin G] 12.3, CN(C)CCC=C1c2ccccc2CCc2ccccc21 [Amitriptyline] -0.648, O=c1c(O[C@@H]2O[C@H](CO)[C@@H](O)[C@H](O)[C@H]2O)c(-c2ccc(O)c(O)c2)oc2cc(O)cc(O)c12 [Isoquercitrin] 1.55, CC1(C)S[C@@H]2[C@H](NC(=O)[C@H](N)c3ccc(O)cc3)C(=O)N2[C@H]1C(=O)O [Amoxicillin] -18.6, NC12CC3CC(CC(C3)C1)C2 [Amantadine] -4.46, Cc1[nH]c(=O)c(C#N)cc1-c1ccncc1 [Milrinone] -7.08, CCCC(=O)Nc1ccc(OCC(O)CNC(C)C)c(C(C)=O)c1 (centres undefined) [Acebutolol] -40.3, O=C(NCCO[N+](=O)[O-])c1cccnc1 [Nicorandil] -8.12, CN(C)CCC(c1ccc(Cl)cc1)c1ccccn1 (centres undefined) [Chlorpheniramine] -9.68, Nc1nc(N)nc(-c2cc(Cl)ccc2Cl)n1 [Irsogladine] -14.2, CC(=O)SCC(Cc1ccccc1)C(=O)NCC(=O)OCc1ccccc1 (centres undefined) [Racecadotril] -48.7, CC(=O)Nc1ccc(CC(=O)O)cc1 [Actarit] -13.9, CCN(CC)CCNC(=O)c1cc(Cl)c(N)cc1OC [Metoclopramide] -6.65, CCOC(=O)C1=C(C)NC(C)=C(C(=O)OC)C1c1cccc(Cl)c1Cl (centres undefined) [Felodipine] 20.4, CN1CCN(C2=Nc3cc(F)ccc3Cc3ccccc32)CC1 [Fluperlapine] 6.96
